Screening results: PubChem BioAssay, National Center for Advancing Translational Sciences (NCATS)
In the library only some 0.32% were active in any assay of this set; here they are far more common.
SNCA expr inhib: SNCA gene expression inhibition; HEK-293 SNCA-luciferase knock-in, luminescence, 24 h; Potency, µM (series often up to 57.2 µM), without a hit: at the highest dose activity change, negative = inhibition, most hits filed as inhibitors; hit rate 0.17% among 140,000;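 also: plate controls were DMSO cells for no effect and cell-free wells for full effect; nearly all actives have a fitted effect of over 45% in size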
HEK293 viab: counter-screen for SNCA expression inhibitors: cell viability | HEK-293-SNCA-luc viability, GF-AFC fluorescence, 24 h | Potency, µM (series often up to 57.1 µM), inactives show top-dose activity change, negative = cytotoxicity, hits mostly cytotoxic | hit rate 0.12% among 150,000;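 also: 0% = DMSO-treated cells and -100% = medium-only wells without cells; nearly all actives have a fitted effect of over 30% in size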
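HEK-293-SNCA-luc cells (1500/well) plated 24 h, then exposed 24 h to a dilution series; GF-AFC added 30 min at 37C, fluorescence 405/540 nm; normalised to medium-only and DMSO wells, Hill fit.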
GPT2 inh: GPT2 alanine aminotransferase inhibition; Q8TD30; Recombinant GPT2, coupled pyruvate oxidase/HRP Amplex Red fluorescence; Potency, µM (series often up to 57.7 µM), inactives show top-dose activity change, negative = inhibition, hits mostly inhibitors; hit rate 0.25% among 100,000; AID 1671188; also: nearly all actives have a fitted effect of over 60% in size
Target sequence (Q8TD30 whole entry, looked up): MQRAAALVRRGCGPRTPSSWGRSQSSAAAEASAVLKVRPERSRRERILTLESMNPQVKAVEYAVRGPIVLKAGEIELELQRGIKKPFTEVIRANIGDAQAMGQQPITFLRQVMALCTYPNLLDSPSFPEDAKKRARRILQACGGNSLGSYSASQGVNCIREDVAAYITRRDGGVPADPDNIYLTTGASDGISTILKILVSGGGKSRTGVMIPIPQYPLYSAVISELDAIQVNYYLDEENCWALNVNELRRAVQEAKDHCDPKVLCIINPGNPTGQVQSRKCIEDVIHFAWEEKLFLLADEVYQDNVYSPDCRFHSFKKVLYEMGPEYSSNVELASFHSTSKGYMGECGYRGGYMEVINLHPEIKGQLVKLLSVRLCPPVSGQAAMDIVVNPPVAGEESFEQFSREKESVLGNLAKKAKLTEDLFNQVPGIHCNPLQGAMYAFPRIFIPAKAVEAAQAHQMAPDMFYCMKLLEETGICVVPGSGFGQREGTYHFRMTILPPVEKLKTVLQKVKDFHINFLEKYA
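GPT2 10ng/uL, a-KG 250uM, L-Ala 2mM, HEPES pH7.5 + 0.0001% Tween; 30 min RT. Then Amplex mix (PO/HRP/ThPP), 30 min RT dark, fluorescence. AOA 50uM used as positive control.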
An asterisk follows results filed as active; i = inactive; ? = inconclusive; . = not tested or not shown; [ ] = dose if it differs, or a comment. Calls follow the shape of the dose curve; as a rule, active = well fitted curve in the direction sought with a large enough effect; inconclusive = small, poorly fitted or top-dose-only effect, or another doubt; inactive = no such curve, though single readings can be large; an effect the other way counts as inactive or inconclusive. Unless noted, % is scaled to controls: 0 for no effect and ±100 for the full control effect; potency is read from the fitted curve at half-maximal effect.

SMILES | SNCA expr inhib | HEK293 viab | GPT2 inh
COc1ccccc1Cn1c(=O)c(C(=O)NC(C)c2ccc(F)cc2)nc2cccnc21 (configuration not stated) | -2% | -13% | ?
Cc1ccc(N)cc1O | -10% | 65% | 11µM*
O=C(NCc1ccc2c(c1)OCO2)c1nc2cccnc2n(Cc2ccccc2)c1=O | 11% | -1% | 2%
COc1ccc(CNC(=O)c2cc(-c3cccc(C(F)(F)F)c3)c3nncn3n2)cc1OC | -8% | -7% | 2%
CC(=O)Oc1c(-c2ccc(NC(=O)c3ccco3)cc2)c(-c2cccc(C)c2)nn1-c1cccc(F)c1 | -21% | -2% | ?
CCCn1ncc(N2CCC(C(=O)N(CCc3ccncc3)CC3CCCO3)CC2)cc1=O (configuration not stated) | -14% | -3% | 4%
CCS(=O)(=O)c1ncc(Cl)c(C(=O)NCc2ccc(OC)cc2)n1 | 22µM* | ? | .
Cn1cncc1C(N)(c1ccc(Cl)cc1)c1ccc2c(c1)c(-c1cccc(Cl)c1)cc(=O)n2C (configuration not stated) | . | 9.5µM* | i
Cn1cccc1CN1CCC(Oc2ccccc2-c2nc(-c3ccncc3)no2)C1 (configuration not stated) | 85% | -18% | i
CCCc1nnc(NC(=O)c2nc(S(=O)(=O)Cc3ccc(C)cc3)ncc2Cl)s1 | 5µM* | 28µM* | .
COc1ccc(Nc2ccnc(N3CCC(NC(=O)Nc4ccc(Cl)cc4)CC3)n2)cc1 | ? | 5%[12.5 µM] | i
COc1ccc(NC(=O)c2cccc3c2CCN3C(=O)Nc2ccc(F)cc2)cc1 | 37% | -10% | i
COc1ccc(CN2CCNc3cc(-c4ccccc4)ncc3C2)cn1 | ? | -13%[87.6 µM] | 5%[88.5 µM]
CCS(=O)(=O)c1ncc(Cl)c(C(=O)Nc2ccc(S(=O)(=O)N(C)c3ccccc3)cc2)n1 | 2.8µM* | 10µM* | .
COc1ccccc1Nc1ccnc(N2CCC(C(=O)NC(C)C)CC2)n1 | -6%[87.6 µM] | -9%[87.6 µM] | 4%[88.5 µM]
CNC(=O)c1cc(-c2cccc(NC(C)=O)c2)cc2c1OCCN2Cc1cccnc1 | 79%[87.6 µM] | -8%[87.6 µM] | -3%[88.5 µM]
COCCn1c(=O)c(C(=O)NC(C)C)nc2cccnc21 | 23%[87.6 µM] | 5%[87.6 µM] | -7%[88.5 µM]
COc1ccccc1N1CCN(C2CCCN(Cc3nc(C(N)=O)no3)C2)CC1 (configuration not stated) | 3% | -1% | -19%
Cc1cccc(NC(=O)c2nc(S(C)(=O)=O)ncc2Cl)c1 | ? | 20µM* | .
O=C(c1ccccc1F)N1CCN(Cc2ccccc2-c2cccnc2)CC1 | 1% | 7%[12.5 µM] | ?
CNC(=O)c1ccc(Nc2ncc(C(F)(F)F)c(NCc3nccnc3N(C)S(C)(=O)=O)n2)cc1 | 21µM* | ? | -8%
CCC(=O)Nc1ccc(C)cc1-c1nc2ccccc2n(CC(=O)c2ccc(C)cc2)c1=O | 28µM* | 17% | .
C(Cc1noc(C2CNC2)n1)OCC1CC1 | ? | ? | -6%
O=C(Nc1cccc(-c2ccc(N3CCCC3)nn2)c1)c1c(F)cccc1F | 5% | -4% | i
CC(=O)NCC(=O)N1[C@H]2CC[C@H]1c1cc(Nc3ncc(C(F)(F)F)c(NC4CCC4)n3)ccc12 | ? | -21% | i
SMILES | SNCA expr inhib | HEK293 viab | GPT2 inh
O=C(NCCOc1ccccc1)c1nc2c(o1)CCN(Cc1ccc3[nH]ccc3c1)CC2 | 18%[87.6 µM] | -3%[87.6 µM] | -10%[88.5 µM]
c1ccc(-c2cc3c(cn2)NCCN(Cc2ccccn2)C3)cc1 | 28%[87.6 µM] | -16%[87.6 µM] | 2%[88.5 µM]
FC(F)(F)c1ccc(CN2CC[C@H](c3nc4ccc(C(F)(F)F)cc4[nH]3)C2)cc1 | ? | ? | -22%[88.5 µM]
CC(=O)Oc1c(-c2ccc(NC(=O)c3ccco3)cc2)c(-c2cccc(C)c2)nn1-c1ccc(F)cc1 | 6% | -6% | 25µM*
O=C(NCCc1ccc(Cl)cc1)c1ccc2nnc(-c3cccnc3)n2c1 | -2% | 1% | i
CCCNC(=O)c1cccc2c1CCN2C(=O)Nc1ccc(OC)cc1 | 28µM* | -10% | 2%
Cc1ccc(-c2cc(C(=O)NCCc3ccc(F)cc3)c3cnn(C)c3n2)c(C)c1 | 52% | 2% | i
CC(C)C1=NOC2(CCN(CC3CCCCC3)CC2)C1 | -26%[87.6 µM] | -3%[87.6 µM] | -7%[88.5 µM]
c1cc(NC2CCNCC2)nc(-c2cnc3ccccn23)c1 | . | ? | 3%
O=C(NCc1ccccn1)c1nc2sccn2c1-c1cccc(C(F)(F)F)c1 | 68% | -8% | i
CC(=O)Nc1ccc(NC(=O)c2nc(S(=O)(=O)Cc3ccc(F)cc3)ncc2Cl)cc1 | ? | 7.9µM* | .
COc1ccc(CN2CCNc3cc(Nc4ccccc4)ncc3C2)cc1 | 15%[87.6 µM] | ? | 2%[88.5 µM]
COCCn1c2c([n+](Cc3cnccn3)c1C)C(=O)c1ccccc1C2=O | 0.096µM* | 0.076µM* | 0.15µM*
COc1ccc(-c2[nH]nc3ncc(-c4ccc(CO)cc4)nc23)cc1F | . | . | 3%[88.5 µM]
CC(C)(C)c1ccc(-c2nnc(-c3ccccc3NC(=O)c3ccc(F)cc3F)o2)cc1 | 16% | 8% | .
CCOCCNC(=O)[C@@H]1CCCN1C(=O)c1cccc(-c2ccccc2OC)c1 | 4% | 1%[12.5 µM] | i
COc1ccc(-n2cc(-c3ccnc(NCCC4CCCN4C)n3)cn2)cc1 (configuration not stated) | 41% | -2% | -6%
C=CCN(C)C(=O)[C@@H](C)C1CC[C@@]2(C)Cc3sc(NCCCC)nc3[C@@H](C)[C@@H]2[C@H]1O (some centres not stated) | -1%[87.6 µM] | -17%[87.6 µM] | ?
CNC(=O)c1cc(Nc2nnc(-c3ccc(O)cc3)c3ccccc23)ccc1OC | 45% | 8% | .
Cc1cccc(-c2cccc(CN3CCC(NC(=O)c4ccccc4F)CC3)c2)c1 | ? | -7% | 1%
CCS(=O)(=O)c1ncc(Cl)c(C(=O)N2CCN(c3ccc(OC)cc3)CC2)n1 | ? | 14µM* | .
N#Cc1ccc(CN2CCC3(COc4ccccc4C(=O)N3)C2)cc1 (configuration not stated) | -12%[87.6 µM] | 11%[87.6 µM] | -4%[88.5 µM]
O=C(Nc1ccc(Cl)cc1)c1nc2c(o1)CCN(Cc1cccc(F)c1F)CC2 | -34%[87.6 µM] | -16%[87.6 µM] | -3%[88.5 µM]
CCN(c1ccccc1)S(=O)(=O)c1ccc(NC(=O)c2nc(S(C)(=O)=O)ncc2Cl)cc1 | ? | 10µM* | .
COc1ccc(-c2[nH]nc3ncc(-c4cccnc4)nc23)cc1F | 2.8µM* | ? | -12%[88.5 µM]
SMILES | SNCA expr inhib | HEK293 viab | GPT2 inh
Cc1ccc(-c2ccccc2CN2CCN(C(=O)C(C)(C)C)CC2)cc1Cl | -2% | 1%[12.5 µM] | -9%
CCS(=O)(=O)c1ncc(Cl)c(C(=O)Nc2ccccc2)n1 | 2.2µM* | 7.1µM* | .
COc1ccccc1Nc1ccnc(N2CCC(NC(=O)c3ccc(Cl)nc3)CC2)n1 | 15% | 9% | -12%
COc1ccc(C(=O)Cn2c(=O)c(-c3cc(C)ccc3NC(C)=O)nc3ccccc32)cc1 | -5% | ? | .
COc1ccc(-c2cc(C(=O)NC3CC3)c3cnn(C)c3n2)cc1 | 141%[87.6 µM] | -3%[87.6 µM] | i
O=[S+]([O-])(c1ccccc1)N1CCN(Cc2ccccc2-c2ccccc2F)CC1 | 0% | 9%[12.5 µM] | i
O=C(Cc1c[nH]c2ccccc12)NC1CCCc2c1[nH]c1ccc(F)cc21 (configuration not stated) | -26% | -13% | -10%
CCCCOc1ccc(C(=O)CCN2CCCCC2)cc1 | 57%[25.6 µM] | -3%[23.9 µM] | i
